Test results: PubChem BioAssay AID1159580 (chemical genetic matrix, 2015)
In all, about 5,500 compounds went through this assay and about 2,000 (36%) were called active. Not shown: some 18% with an inconclusive outcome. Cut-off read from the data, not from the text of the source: active = normalized growth mostly below about 0.91 (no sharp cut-off); inconclusive = no clear call, values can overlap the other calls; inactive = mostly above about 0.92. The list shows a part of the results.

Test: chemical genetic growth profiling, strain panel (AID 1159580);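 note: tested at 20 µM; growth read once vehicle control cultures reached saturation at 30 °C; 1 = growth at the plate median or of vehicle wells; lower values mean less growth of the strain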
Details: growth OD

Measured: normalized growth

OCC(O)Cc1ccc2c(c1)OCO2 (centres undefined)
inactive: S. cerevisiae deletion strains, locus YJR043C, strain POL32, stronger effect = lower value 0.995 | S. cerevisiae deletion strains, locus YJR075W, strain HOC1, stronger effect = lower value 0.984 | S. cerevisiae deletion strains, locus YKL009W, strain mrt4, stronger effect = lower value 1 | S. cerevisiae deletion strains, locus YKL068W, stronger effect = lower value 1 | S. cerevisiae deletion strains, locus YKL085W, strain MDH1 (second series), stronger effect = lower value 1.03 | S. cerevisiae deletion strains, locus YKL085W, strain MDH1, stronger effect = lower value 1.03 | S. cerevisiae deletion strains, locus YKL160W, strain elf1, stronger effect = lower value 1 | S. cerevisiae deletion strains, locus YKL190W, strain CNB1, stronger effect = lower value 1.02 | S. cerevisiae deletion strains, locus YKR001C, strain vps1, stronger effect = lower value 0.999 | S. cerevisiae deletion strains, locus YKR026C, strain gcn3, stronger effect = lower value 0.989 | S. cerevisiae deletion strains, locus YKR091W, strain srl3, stronger effect = lower value 1 | S. cerevisiae deletion strains, locus YLL001W, strain dnm1, stronger effect = lower value 1 | S. cerevisiae deletion strains, locus YLL026W, stronger effect = lower value 0.997 | S. cerevisiae deletion strains, locus YLL041C, strain sdh2, stronger effect = lower value 0.994 | S. cerevisiae deletion strains, locus YLR027C, strain aat2, stronger effect = lower value 0.976 | S. cerevisiae deletion strains, locus YLR039C, strain RIC1, stronger effect = lower value 1.03 | S. cerevisiae deletion strains, locus YLR058C, strain SHM2, stronger effect = lower value 1.02 | S. cerevisiae deletion strains, locus YLR102C, strain apc9, stronger effect = lower value 1 | S. cerevisiae deletion strains, locus YLR221C, strain rsa3, stronger effect = lower value 0.997 | S. cerevisiae deletion strains, locus YLR258W, strain gsy2, stronger effect = lower value 1.01 | S. cerevisiae deletion strains, locus YLR262C, strain YPT6 (second series), stronger effect = lower value 1.01 | S. cerevisiae deletion strains, locus YLR262C, strain YPT6, stronger effect = lower value 1.06 | S. cerevisiae deletion strains, locus YLR268W, strain sec22, stronger effect = lower value 1 | S. cerevisiae deletion strains, locus YLR320W, strain mms22, stronger effect = lower value 0.983 | S. cerevisiae deletion strains, locus YLR330W, strain CHS5, stronger effect = lower value 1.01 | S. cerevisiae deletion strains, locus YLR342W, strain FKS1 (second series), stronger effect = lower value 0.99 | S. cerevisiae deletion strains, locus YLR342W, strain FKS1, stronger effect = lower value 0.992 | S. cerevisiae deletion strains, locus YLR357W, strain rsc2, stronger effect = lower value 0.973 | S. cerevisiae deletion strains, locus YLR370C, strain arc18, stronger effect = lower value 1 | S. cerevisiae deletion strains, locus YLR371W, strain rom2, stronger effect = lower value 0.989 | S. cerevisiae deletion strains, locus YLR384C, strain iki3, stronger effect = lower value 0.992 | S. cerevisiae deletion strains, locus YLR418C, strain cdc73, stronger effect = lower value 1.02 | S. cerevisiae deletion strains, locus YML016C, strain PPZ1, stronger effect = lower value 1.01 | S. cerevisiae deletion strains, locus YML032C, strain rad52, stronger effect = lower value 0.989 | S. cerevisiae deletion strains, locus YML120C, strain ndi1, stronger effect = lower value 0.995 | S. cerevisiae deletion strains, locus YML124C, strain tub3, stronger effect = lower value 0.996 | S. cerevisiae deletion strains, locus YMR058W, strain fet3, stronger effect = lower value 1.01 | S. cerevisiae deletion strains, locus YMR078C, strain ctf18, stronger effect = lower value 0.99 | S. cerevisiae deletion strains, locus YMR125W, strain sto1, stronger effect = lower value 0.997 | S. cerevisiae deletion strains, locus YMR129W, stronger effect = lower value 0.994 | S. cerevisiae deletion strains, locus YMR205C, strain PFK2, stronger effect = lower value 0.981 | S. cerevisiae deletion strains, locus YMR223W, strain ubp8, stronger effect = lower value 0.987 | S. cerevisiae deletion strains, locus YMR231W, strain pep5, stronger effect = lower value 0.996 | S. cerevisiae deletion strains, locus YMR263W, strain SAP30, stronger effect = lower value 1.03 | S. cerevisiae deletion strains, locus YMR307W, strain GAS1, stronger effect = lower value 0.956 | S. cerevisiae deletion strains, locus YNL067W, strain RPL9B, stronger effect = lower value 1.03 | S. cerevisiae deletion strains, locus YNL071W, strain lat1, stronger effect = lower value 1.01 | S. cerevisiae deletion strains, locus YNL128W, strain TEP1, stronger effect = lower value 1.02 | S. cerevisiae deletion strains, locus YNL153C, strain GIM3, stronger effect = lower value 1.03 | S. cerevisiae deletion strains, locus YNL209W, strain ssb2, stronger effect = lower value 1.02 | S. cerevisiae deletion strains, locus YNL233W, strain BNI4, stronger effect = lower value 1.04 | S. cerevisiae deletion strains, locus YNL248C, strain rpa49, stronger effect = lower value 0.979 | S. cerevisiae deletion strains, locus YNL250W, strain rad50, stronger effect = lower value 1.01 | S. cerevisiae deletion strains, locus YNL271C, strain bni1, stronger effect = lower value 0.996 | S. cerevisiae deletion strains, locus YNL298W, strain CLA4, stronger effect = lower value 1.01 | S. cerevisiae deletion strains, locus YNL307C, strain MCK1, stronger effect = lower value 0.999 | S. cerevisiae deletion strains, locus YNL322C, strain KRE1 (second series), stronger effect = lower value 1 | S. cerevisiae deletion strains, locus YNL322C, strain KRE1, stronger effect = lower value 1.01 | S. cerevisiae deletion strains, locus YNR049C, strain mso1, stronger effect = lower value 0.989 | S. cerevisiae deletion strains, locus YNR052C, strain pop2, stronger effect = lower value 0.989 | S. cerevisiae deletion strains, locus YOL006C, strain TOP1, stronger effect = lower value 1.07 | S. cerevisiae deletion strains, locus YOL012C, strain htz1 0.853 | S. cerevisiae deletion strains, locus YOL147C, strain pex11, stronger effect = lower value 1 | S. cerevisiae deletion strains, locus YOR001W, strain rrp6, stronger effect = lower value 0.985 | S. cerevisiae deletion strains, locus YOR061W, strain CKA2, stronger effect = lower value 1.02 | S. cerevisiae deletion strains, locus YOR069W, strain VPS5, stronger effect = lower value 1 | S. cerevisiae deletion strains, locus YOR070C, strain gyp1, stronger effect = lower value 1 | S. cerevisiae deletion strains, locus YOR080W, strain dia2, stronger effect = lower value 0.988 | S. cerevisiae deletion strains, locus YOR083W, strain WHI5, stronger effect = lower value 1 | S. cerevisiae deletion strains, locus YOR106W, strain vam3, stronger effect = lower value 1.03 | S. cerevisiae deletion strains, locus YOR136W, strain idh2, stronger effect = lower value 0.993 | S. cerevisiae deletion strains, locus YOR144C, strain elg1, stronger effect = lower value 0.997 | S. cerevisiae deletion strains, locus YOR184W, strain ser1, stronger effect = lower value 0.99 | S. cerevisiae deletion strains, locus YOR265W, strain rbl2, stronger effect = lower value 1 | S. cerevisiae deletion strains, locus YOR270C, strain vph1, stronger effect = lower value 1.03 | S. cerevisiae deletion strains, locus YOR290C, strain snf2, stronger effect = lower value 1.01 | S. cerevisiae deletion strains, locus YOR316C, strain cot1, stronger effect = lower value 0.997 | S. cerevisiae deletion strains, locus YPL051W, strain arl3, stronger effect = lower value 1 | S. cerevisiae deletion strains, locus YPL055C, strain LGE1, stronger effect = lower value 1.06 | S. cerevisiae deletion strains, locus YPL078C, strain atp4, stronger effect = lower value 1.02 | S. cerevisiae deletion strains, locus YPL106C, strain sse1, stronger effect = lower value 0.979 | S. cerevisiae deletion strains, locus YPL240C, strain hsp82, stronger effect = lower value 1 | S. cerevisiae deletion strains, locus YPL241C, strain CIN2, stronger effect = lower value 1.01 | S. cerevisiae deletion strains, locus YPR119W, strain clb2, stronger effect = lower value 0.995 | S. cerevisiae deletion strains, locus YPR141C, strain kar3, stronger effect = lower value 0.997 | S. cerevisiae deletion strains, locus YPR163C, strain tif3, stronger effect = lower value 0.992 | S. cerevisiae deletion strains, locus YPR167C, strain met16, stronger effect = lower value 0.996 | S. cerevisiae deletion strains, strain wtn01, stronger effect = lower value 0.997 | S. cerevisiae strains, strain wild type, stronger effect = lower value 1.01
